Test results taken from PubChem BioAssay (EPA / NIEHS).
Results filed as inconclusive are left out. Calls of active or inactive are those of the source. How the source made its calls, unless noted: active means hit-call score of the fitted dose curve at least 0.9, where 1 is the maximum; inactive means score below 0.9.

Tests used:
[1] = BSK_3C_VCAM1: BioMAP Diversity Plus: 3C Assay for Vascular cell adhesion molecule 1 (VCAM1) Biomarker Activity (AID 2282999); details: BioMAP 3C HUVEC, VCAM1 ELISA, cytokine-stimulated; actives raise or lower the signal
How it was run: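 HUVEC primary cells, 24 h compound exposure; VCAM-1 by ELISA; gain/loss of signal fitted bidirectionally vs DMSO baseline.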

[2] = BSK_4H_Eotaxin3: BioMAP Diversity Plus: 4H Assay for Eotaxin 3 Biomarker Activity (AID 2283000); details: primary human endothelial cells (HUVEC); actives raise or lower the signal;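 on outcome: CCL26 protein level quantified by ELISA in parallel with SRB cytotoxicity check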
How it was run: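 ELISA quantitation of CCL26 (Eotaxin-3) protein from chemically dosed human vascular endothelial cells at 24 h; increases and decreases both scored relative to DMSO-treated baseline.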

[3] = target: human Peroxisome Proliferator-activated Receptor alpha (PPARa), PPARA (gene 5465) (UniProt Q07869); test: ATG_PPARa_TRANS: Attagene TRANS-FACTORIAL HepG2 Assay for human Peroxisome Proliferator-activated Receptor alpha (PPARa) (AID 2283001; active means hit-call score of the fitted dose curve at least 0.9, where 1 is the maximum)
How it was run: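 Transient HepG2 transfection, GAL4-UAS reporters, NR-Gal4 chimeras; 24 h compound exposure. Readout: reporter transcripts by RT-PCR, 6-FAM primer extension, HpaI digest, capillary electrophoresis. Positive direction vs DMSO baseline.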

[4] = read-out: Intercellular Adhesion Molecule 1 (ICAM1), ICAM1 (gene 3383); test: BSK_3C_ICAM1: BioMAP Diversity Plus: 3C Assay for Intercellular Adhesion Molecule 1 (ICAM1) Biomarker Activity (AID 2283003); details: primary human endothelial cells (HUVEC); actives raise or lower the signal
How it was run: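 Using DMSO as baseline, bidirectional curve fitting was applied to ICAM-1 ELISA signals from HUVEC in the 3C system, measured 24 h after compound addition.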

[5] = target: Retinoic acid receptor alpha (Homo sapiens) (UniProt P10276); test: ATG_RARa_TRANS: Attagene TRANS-FACTORIAL HepG2 Assay for human Retinoic Acid Receptor alpha (RARa) (AID 2283005; active means hit-call score of the fitted dose curve at least 0.9, where 1 is the maximum)
How it was run: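 HepG2 transiently transfected with multiplex GAL4-UAS reporter units including a human RARa–GAL4 chimera; 24 h compound exposure. Reporter mRNA quantified by RT-PCR, 6-FAM labeling and capillary electrophoresis; gain of signal versus DMSO.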

[6] = BSK_3C_Proliferation: Cell Proliferation Assessment in the BioMAP Diversity Plus: 3C Assay (AID 2283006); details: primary human endothelial cells (HUVEC);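 on AC50: potency may reflect either rise or fall in cell number versus DMSO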
How it was run: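 Measured here: sulforhodamine B (0.1%) staining of TCA-fixed sub-confluent umbilical vein endothelial cultures 48 h post-dosing, absorbance 560 nm. DMSO served as negative control and baseline; both signal gain and loss were modelled.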

[7] = target: Peroxisome proliferator-activated receptor gamma (Homo sapiens) (UniProt P37231); test: ATG_PPARg_TRANS: Attagene TRANS-FACTORIAL HepG2 Assay for human Peroxisome Proliferator-activated Receptor-gamma (PPARg) (AID 2283007; active means hit-call score of the fitted dose curve at least 0.9, where 1 is the maximum)
How it was run: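 Endpoint reflects upward reporter mRNA change versus DMSO controls. Setup: transiently transfected HepG2, GAL4-UAS reporters driven by chimeric NR-Gal4, 24 h incubation, RT-PCR with capillary electrophoresis read-out.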

[8] = target: Nuclear receptor subfamily 1 group I member 2 (Homo sapiens) (UniProt O75469); test: ATG_PXR_TRANS: Attagene TRANS-FACTORIAL HepG2 Assay for human Pregnane X Receptor (PXR) (AID 2283008; active means hit-call score of the fitted dose curve at least 0.9, where 1 is the maximum)
How it was run: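 Multiplexed TRANS reporter panel in HepG2; this component tracks PXR-Gal4-driven reporter mRNA after 24 h dosing, measured by RT-PCR with capillary electrophoresis fluorescence, fitted against DMSO.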

[9] = target: Retinoic acid receptor RXR-alpha (Homo sapiens) (UniProt P19793); test: ATG_RXRa_TRANS: Attagene TRANS-FACTORIAL HepG2 Assay for human Retinoid X Receptor alpha (RXRa) (AID 2283012; active means hit-call score of the fitted dose curve at least 0.9, where 1 is the maximum)
How it was run: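 Chimeric NR-GAL4 trans-activation in HepG2, 24 h treatment; reporter transcripts quantified by fluorescence on capillary electrophoresis, analysed for upward change from DMSO.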

[10] = read-out: E-selectin (Homo sapiens) (UniProt P16581); test: BSK_3C_Eselectin: BioMAP Diversity Plus: 3C Assay for Eselectin Biomarker Activity (AID 2283015); details: primary human endothelial cells (HUVEC); actives raise or lower the signal;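 on outcome: cell surface E-selectin protein quantified by ELISA 24 h after dosing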
How it was run: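 Endpoint derived by bidirectional fitting against DMSO vehicle; signal is ELISA-detected E-selectin from primary HUVEC at 24 h post-dosing, with parallel SRB staining (0.1% SRB, 560 nm) flagging cytotoxicity.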

[11] = read-out: Monocyte Chemoattractant Protein-1 (MCP1), CCL2 (gene 6347); test: BSK_3C_MCP1: BioMAP Diversity Plus: 3C Assay for Monocyte Chemoattractant Protein-1 (MCP1) Biomarker Activity (AID 2283017); details: primary human endothelial cells (HUVEC); actives raise or lower the signal
How it was run: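 Using human vascular primary endothelium, researchers measured MCP-1 by ELISA 24 h after treatment, with DMSO serving as negative control for bidirectional fitting.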

[12] = read-out: Monocyte Chemoattractant Protein-1 (MCP1), CCL2 (gene 6347); test: BSK_4H_MCP1: BioMAP Diversity Plus: 4H Assay for Monocyte Chemoattractant Protein-1 (MCP1) Biomarker Activity (AID 2283018); details: primary human endothelial cells (HUVEC); actives raise or lower the signal
How it was run: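 Primary human umbilical vein endothelium is exposed to chemical for 24 h before MCP-1 is assayed by ELISA. Concentration-response fitted bidirectionally relative to DMSO.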

[13] = read-out: Human Leukocyte Antigen - DR isotype (HLADR), HLA-DRA (gene 3122); test: BSK_3C_HLADR: BioMAP Diversity Plus: 3C Assay for Human Leukocyte Antigen - DR isotype (HLADR) Biomarker Activity (AID 2283019); details: primary human endothelial cells (HUVEC); actives raise or lower the signal;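 on outcome: ELISA of cell-surface HLA-DR on HUVEC 24 h after dosing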
How it was run: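 Compound added to primary HUVEC cultures, 24 h incubation, then HLA-DR determined by ELISA; endpoint derived by bidirectional fitting relative to DMSO negative control.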

[14] = read-out: Interleukin-8 (IL8), CXCL8 (gene 3576); test: BSK_3C_IL8: BioMAP Diversity Plus: 3C Assay for Interleukin-8 (IL8) Biomarker Activity (AID 2283020); details: primary human endothelial cells (HUVEC); actives raise or lower the signal
How it was run: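 Using DMSO-treated wells as the baseline, bidirectional curve fitting was applied to ELISA-measured IL-8 from human umbilical vein endothelial cultures sampled 24 h after compound addition.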

[15] = target: human Peroxisome Proliferator-activated Receptor delta (PPARd), PPARD (gene 5467) (UniProt Q03181); test: ATG_PPARd_TRANS: Attagene TRANS-FACTORIAL HepG2 Assay for human Peroxisome Proliferator-activated Receptor delta (PPARd) (AID 2283002; active means hit-call score of the fitted dose curve at least 0.9, where 1 is the maximum)
How it was run: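 Read-out: reporter mRNA induction, quantified by fluorescent RT-PCR products resolved by capillary electrophoresis. Human HepG2 liver cells carried transiently transfected Gal4-UAS reporter constructs with chimeric NR-Gal4 fusions. Cells were dosed for 24 h; DMSO served as baseline.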

[16] = target: human Retinoic Acid Receptor gamma (RARg), RARG (gene 5916) (UniProt P13631); test: ATG_RARg_TRANS: Attagene TRANS-FACTORIAL HepG2 Assay for human Retinoic Acid Receptor gamma (RARg) (AID 2283009; active means hit-call score of the fitted dose curve at least 0.9, where 1 is the maximum)
How it was run: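 Gain-of-signal relative to DMSO is reported from fluorescent capillary electrophoresis of RT-PCR reporter products. These came from HepG2 cells expressing transfected RARg-GAL4 chimeras with UAS reporters, harvested 24 h after dosing.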

[17] = target: human Retinoid X Receptor beta (RXRb), RXRB (gene 6257) (UniProt P28702); test: ATG_RXRb_TRANS: Attagene TRANS-FACTORIAL HepG2 Assay for human Retinoid X Receptor beta (RXRb) (AID 2283013; active means hit-call score of the fitted dose curve at least 0.9, where 1 is the maximum)
How it was run: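 After a 24 h incubation with test chemical, transfected HepG2 cells carrying NR-Gal4 fusions and GAL4-UAS reporter transcription units yield RNA whose reporter cDNA is FAM-labelled, HpaI-cut and sized by capillary electrophoresis; increases over DMSO are scored.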

[18] = read-out: Interleukin-1 alpha (IL1a), IL1A (gene 3552); test: BSK_BE3C_IL1a: BioMAP Diversity Plus: BE3C Assay for Interleukin-1 alpha (IL1a) Biomarker Activity (AID 2283016); details: primary human bronchial epithelial cells; actives raise or lower the signal
How it was run: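 Measured in human lung primary bronchial epithelial cells: IL-1a by ELISA at 24 h after dosing, with bidirectional fitting against DMSO.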

[19] = target: human Retinoic Acid Receptor beta (RARb), RARB (gene 5915) (UniProt P10826); test: ATG_RARb_TRANS: Attagene TRANS-FACTORIAL HepG2 Assay for human Retinoic Acid Receptor beta (AID 2283004; active means hit-call score of the fitted dose curve at least 0.9, where 1 is the maximum)
How it was run: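 Fluorescent capillary-electrophoresis detection of GAL4-UAS reporter mRNA defines the endpoint, with induction over DMSO-treated wells scored as activity. Transiently transfected human hepatoma HepG2 cells expressing exogenous NR–Gal4 proteins are exposed to test chemicals for 24 h.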

[20] = target: human RAR-related Orphan Receptor gamma (RORg), RORC (gene 6097) (UniProt P51449); test: ATG_RORg_TRANS: Attagene TRANS-FACTORIAL HepG2 Assay for human RAR-related Orphan Receptor gamma (RORg) (AID 2283011; active means hit-call score of the fitted dose curve at least 0.9, where 1 is the maximum)
How it was run: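 Chimeric RORg-Gal4 transactivation in transfected HepG2; 24 h exposure; RT-PCR/capillary electrophoresis readout of reporter mRNA, DMSO baseline.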

Sequence of Peroxisome proliferator-activated receptor gamma (Homo sapiens) (P37231 whole entry, looked up, the tested form may be a part): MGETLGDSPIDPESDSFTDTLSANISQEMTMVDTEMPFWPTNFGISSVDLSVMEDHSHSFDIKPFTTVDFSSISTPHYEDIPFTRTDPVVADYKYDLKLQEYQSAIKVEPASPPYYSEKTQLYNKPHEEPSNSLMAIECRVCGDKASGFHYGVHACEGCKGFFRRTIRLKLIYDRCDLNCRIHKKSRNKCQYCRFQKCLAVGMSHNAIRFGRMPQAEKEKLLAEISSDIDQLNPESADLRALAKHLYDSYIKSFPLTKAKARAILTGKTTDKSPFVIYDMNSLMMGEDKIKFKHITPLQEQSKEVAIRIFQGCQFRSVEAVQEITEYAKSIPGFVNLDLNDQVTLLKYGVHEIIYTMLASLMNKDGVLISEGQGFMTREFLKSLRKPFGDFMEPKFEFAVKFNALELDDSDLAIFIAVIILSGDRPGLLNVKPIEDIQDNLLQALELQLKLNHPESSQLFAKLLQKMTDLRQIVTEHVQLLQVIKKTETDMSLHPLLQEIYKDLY
Sequence of human Retinoic Acid Receptor beta (RARb), RARB (gene 5915) (P10826 whole entry, looked up, the tested form may be a part): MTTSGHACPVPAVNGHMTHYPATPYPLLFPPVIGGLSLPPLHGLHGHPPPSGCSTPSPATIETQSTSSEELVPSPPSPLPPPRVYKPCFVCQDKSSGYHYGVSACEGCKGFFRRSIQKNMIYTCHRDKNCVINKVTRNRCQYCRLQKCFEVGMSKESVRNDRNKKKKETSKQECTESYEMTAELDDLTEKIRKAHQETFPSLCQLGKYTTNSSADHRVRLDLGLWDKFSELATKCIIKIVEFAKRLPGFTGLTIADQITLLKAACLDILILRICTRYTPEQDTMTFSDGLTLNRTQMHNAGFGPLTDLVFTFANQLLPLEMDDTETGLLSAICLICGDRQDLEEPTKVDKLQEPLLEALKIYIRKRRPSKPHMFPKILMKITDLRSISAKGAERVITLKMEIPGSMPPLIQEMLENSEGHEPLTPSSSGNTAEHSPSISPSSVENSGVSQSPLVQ
Sequence of human Peroxisome Proliferator-activated Receptor delta (PPARd), PPARD (gene 5467) (Q03181 whole entry, looked up, the tested form may be a part): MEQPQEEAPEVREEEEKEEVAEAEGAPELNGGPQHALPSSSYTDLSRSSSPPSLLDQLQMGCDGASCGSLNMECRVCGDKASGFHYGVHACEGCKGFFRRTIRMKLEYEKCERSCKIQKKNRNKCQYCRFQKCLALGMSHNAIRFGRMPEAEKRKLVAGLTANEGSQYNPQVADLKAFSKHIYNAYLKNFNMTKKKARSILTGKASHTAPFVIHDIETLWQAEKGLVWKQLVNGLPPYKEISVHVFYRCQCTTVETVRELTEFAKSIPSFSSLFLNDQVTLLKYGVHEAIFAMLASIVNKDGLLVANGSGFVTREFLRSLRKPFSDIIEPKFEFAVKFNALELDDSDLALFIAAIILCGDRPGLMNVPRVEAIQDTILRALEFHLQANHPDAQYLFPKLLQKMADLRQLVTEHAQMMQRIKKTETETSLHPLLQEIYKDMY
Sequence of Retinoic acid receptor RXR-alpha (Homo sapiens) (P19793 whole entry, looked up, the tested form may be a part): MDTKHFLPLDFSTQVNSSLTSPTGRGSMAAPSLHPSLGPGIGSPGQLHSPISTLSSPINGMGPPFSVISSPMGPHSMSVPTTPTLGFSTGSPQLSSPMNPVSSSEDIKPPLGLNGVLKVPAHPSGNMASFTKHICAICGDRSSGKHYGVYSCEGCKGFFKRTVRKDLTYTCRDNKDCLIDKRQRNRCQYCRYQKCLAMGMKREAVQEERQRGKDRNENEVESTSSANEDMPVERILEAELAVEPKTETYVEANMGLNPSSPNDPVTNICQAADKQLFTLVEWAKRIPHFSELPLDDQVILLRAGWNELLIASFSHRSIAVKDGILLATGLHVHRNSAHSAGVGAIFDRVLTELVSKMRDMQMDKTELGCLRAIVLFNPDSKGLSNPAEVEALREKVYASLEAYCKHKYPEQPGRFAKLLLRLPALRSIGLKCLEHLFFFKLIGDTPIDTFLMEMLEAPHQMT
Sequence of E-selectin (Homo sapiens) (P16581 whole entry, looked up): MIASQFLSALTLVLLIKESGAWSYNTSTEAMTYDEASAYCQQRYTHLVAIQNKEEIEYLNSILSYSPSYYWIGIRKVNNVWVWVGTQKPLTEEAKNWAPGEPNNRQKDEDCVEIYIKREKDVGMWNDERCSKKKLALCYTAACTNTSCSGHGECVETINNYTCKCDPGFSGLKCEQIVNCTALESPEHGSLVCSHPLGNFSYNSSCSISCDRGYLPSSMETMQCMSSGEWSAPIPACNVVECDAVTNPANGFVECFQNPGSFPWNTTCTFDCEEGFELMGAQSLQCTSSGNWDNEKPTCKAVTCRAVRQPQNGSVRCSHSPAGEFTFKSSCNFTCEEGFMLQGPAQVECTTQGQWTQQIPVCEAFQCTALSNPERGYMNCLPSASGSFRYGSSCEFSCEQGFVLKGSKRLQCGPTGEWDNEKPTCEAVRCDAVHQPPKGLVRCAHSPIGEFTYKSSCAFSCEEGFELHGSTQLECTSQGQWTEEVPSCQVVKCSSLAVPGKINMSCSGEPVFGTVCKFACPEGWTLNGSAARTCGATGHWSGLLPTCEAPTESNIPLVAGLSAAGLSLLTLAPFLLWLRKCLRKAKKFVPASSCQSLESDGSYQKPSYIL
Sequence of Nuclear receptor subfamily 1 group I member 2 (Homo sapiens) (O75469 whole entry, looked up, the tested form may be a part): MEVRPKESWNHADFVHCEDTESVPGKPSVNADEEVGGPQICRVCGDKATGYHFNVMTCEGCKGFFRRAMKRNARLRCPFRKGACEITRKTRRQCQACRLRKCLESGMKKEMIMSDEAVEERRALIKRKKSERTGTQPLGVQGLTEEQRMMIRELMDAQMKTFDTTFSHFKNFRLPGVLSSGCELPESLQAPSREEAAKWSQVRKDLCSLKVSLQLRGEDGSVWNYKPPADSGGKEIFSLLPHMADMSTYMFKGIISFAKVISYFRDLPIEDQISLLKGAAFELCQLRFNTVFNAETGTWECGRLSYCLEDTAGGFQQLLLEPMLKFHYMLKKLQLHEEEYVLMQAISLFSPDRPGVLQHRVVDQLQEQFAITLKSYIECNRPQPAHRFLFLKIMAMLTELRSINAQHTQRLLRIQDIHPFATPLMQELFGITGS
Sequence of human Retinoid X Receptor beta (RXRb), RXRB (gene 6257) (P28702 whole entry, looked up, the tested form may be a part): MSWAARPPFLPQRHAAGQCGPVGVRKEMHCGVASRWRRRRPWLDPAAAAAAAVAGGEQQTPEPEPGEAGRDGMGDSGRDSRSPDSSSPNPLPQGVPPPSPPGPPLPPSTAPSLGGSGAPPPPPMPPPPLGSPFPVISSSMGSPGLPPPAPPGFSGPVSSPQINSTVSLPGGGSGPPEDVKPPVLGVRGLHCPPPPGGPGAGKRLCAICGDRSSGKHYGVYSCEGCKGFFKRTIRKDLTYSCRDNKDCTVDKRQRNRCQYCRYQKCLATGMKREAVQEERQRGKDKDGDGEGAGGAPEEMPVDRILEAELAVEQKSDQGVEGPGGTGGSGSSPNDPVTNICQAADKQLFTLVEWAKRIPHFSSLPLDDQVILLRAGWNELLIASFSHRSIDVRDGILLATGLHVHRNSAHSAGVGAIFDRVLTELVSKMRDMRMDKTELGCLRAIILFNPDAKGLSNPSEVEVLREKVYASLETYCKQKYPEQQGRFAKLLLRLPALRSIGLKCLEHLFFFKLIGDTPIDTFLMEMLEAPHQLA
Sequence of Retinoic acid receptor alpha (Homo sapiens) (P10276 whole entry, looked up, the tested form may be a part): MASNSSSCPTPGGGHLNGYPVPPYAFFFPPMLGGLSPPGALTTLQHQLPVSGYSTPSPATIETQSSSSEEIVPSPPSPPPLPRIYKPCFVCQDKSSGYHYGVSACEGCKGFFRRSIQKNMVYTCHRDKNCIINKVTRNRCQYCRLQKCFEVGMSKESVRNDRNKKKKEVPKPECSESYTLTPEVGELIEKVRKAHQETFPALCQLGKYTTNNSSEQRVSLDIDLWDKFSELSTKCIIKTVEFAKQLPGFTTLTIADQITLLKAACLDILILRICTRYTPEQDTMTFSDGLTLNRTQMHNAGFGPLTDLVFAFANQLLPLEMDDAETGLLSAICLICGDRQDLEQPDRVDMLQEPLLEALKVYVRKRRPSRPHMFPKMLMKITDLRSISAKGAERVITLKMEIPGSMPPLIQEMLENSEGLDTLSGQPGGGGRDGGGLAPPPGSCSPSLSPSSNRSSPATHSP
Sequence of human RAR-related Orphan Receptor gamma (RORg), RORC (gene 6097) (P51449 whole entry, looked up, the tested form may be a part): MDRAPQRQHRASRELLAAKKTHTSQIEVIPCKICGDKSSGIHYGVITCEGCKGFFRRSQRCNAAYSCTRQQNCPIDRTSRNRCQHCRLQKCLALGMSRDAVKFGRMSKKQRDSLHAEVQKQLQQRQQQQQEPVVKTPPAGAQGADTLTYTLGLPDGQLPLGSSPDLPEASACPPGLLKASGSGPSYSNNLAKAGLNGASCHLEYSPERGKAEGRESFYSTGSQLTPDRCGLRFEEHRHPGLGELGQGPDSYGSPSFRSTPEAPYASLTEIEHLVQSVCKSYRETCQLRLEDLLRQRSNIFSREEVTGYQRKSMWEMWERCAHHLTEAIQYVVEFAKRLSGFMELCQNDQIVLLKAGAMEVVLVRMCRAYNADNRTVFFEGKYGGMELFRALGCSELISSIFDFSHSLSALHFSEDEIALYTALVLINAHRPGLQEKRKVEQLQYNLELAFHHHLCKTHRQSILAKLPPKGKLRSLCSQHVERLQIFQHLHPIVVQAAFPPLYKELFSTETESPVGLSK
Sequence of human Peroxisome Proliferator-activated Receptor alpha (PPARa), PPARA (gene 5465) (Q07869 whole entry, looked up, the tested form may be a part): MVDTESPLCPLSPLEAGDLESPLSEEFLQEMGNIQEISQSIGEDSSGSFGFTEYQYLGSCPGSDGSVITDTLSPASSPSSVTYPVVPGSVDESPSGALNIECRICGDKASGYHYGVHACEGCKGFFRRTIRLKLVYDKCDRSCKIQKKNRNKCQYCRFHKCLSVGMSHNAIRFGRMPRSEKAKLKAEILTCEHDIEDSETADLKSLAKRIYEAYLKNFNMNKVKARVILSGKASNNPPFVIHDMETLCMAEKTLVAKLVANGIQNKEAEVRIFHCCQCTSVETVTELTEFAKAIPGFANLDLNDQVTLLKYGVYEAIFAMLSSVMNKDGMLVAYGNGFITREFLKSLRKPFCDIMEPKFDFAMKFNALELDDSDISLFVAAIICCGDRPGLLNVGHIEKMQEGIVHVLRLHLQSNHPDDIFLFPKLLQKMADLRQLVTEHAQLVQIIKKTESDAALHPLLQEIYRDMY

Structure (SMILES): O=S1OCC2C(CO1)C1(Cl)C(Cl)=C(Cl)C2(Cl)C1(Cl)Cl (centres undefined)
- AC50 [1]: 30.3 µM (active)
- AC50 [2]: 30.9 µM (active)
- outcome [3]: inactive
- AC50 [4]: 33.9 µM (active)
- outcome [5]: inactive
- AC50 [6]: 24.5 µM (active)
- outcome [7]: inactive
- outcome [8]: inactive
- outcome [9]: inactive
- AC50 [10]: 34.5 µM (active)
- AC50 [11]: 30.3 µM (active)
- AC50 [12]: 26 µM (active)
- AC50 [13]: 30 µM (active)
- AC50 [14]: 32.7 µM (active)

Structure (SMILES): Clc1ccccc1-c1nnc(-c2ccccc2Cl)nn1
- outcome [1]: inactive
- outcome [2]: inactive
- outcome [15]: inactive
- outcome [4]: inactive
- outcome [5]: inactive
- AC50 [6]: 11.7 µM (active)
- AC50 [7]: 64.7 µM (active)
- outcome [8]: inactive
- outcome [16]: inactive
- outcome [9]: inactive
- outcome [17]: inactive
- outcome [10]: inactive
- outcome [11]: inactive
- AC50 [12]: 20 µM (active)
- outcome [13]: inactive
- outcome [14]: inactive

Structure (SMILES): O=C(NC(=O)c1c(F)cccc1F)Nc1ccc(OC(F)(F)C(F)OC(F)(F)F)c(Cl)c1 (centres undefined)
- outcome [1]: inactive
- outcome [2]: inactive
- outcome [15]: inactive
- outcome [4]: inactive
- outcome [6]: inactive
- outcome [7]: inactive
- outcome [9]: inactive
- AC50 [10]: 12.7 µM (active)
- outcome [18]: inactive
- outcome [11]: inactive
- outcome [12]: inactive
- AC50 [13]: 14 µM (active)
- outcome [14]: inactive

Structure (SMILES): O=C(Nc1ccccc1)Nc1cnns1
- outcome [1]: inactive
- outcome [2]: inactive
- outcome [15]: inactive
- outcome [4]: inactive
- outcome [19]: inactive
- outcome [5]: inactive
- AC50 [6]: 20 µM (active)
- outcome [7]: inactive
- outcome [8]: inactive
- outcome [20]: inactive
- outcome [9]: inactive
- outcome [17]: inactive
- outcome [10]: inactive
- outcome [11]: inactive
- outcome [12]: inactive
- AC50 [13]: 36.1 µM (active)
- outcome [14]: inactive

Structure (SMILES): CN1CSC(=S)N(C)C1
- AC50 [1]: 21.5 µM (active)
- AC50 [2]: 20.9 µM (active)
- outcome [3]: inactive
- outcome [4]: inactive
- outcome [19]: inactive
- AC50 [6]: 26.6 µM (active)
- outcome [7]: inactive
- outcome [20]: inactive
- outcome [9]: inactive
- AC50 [10]: 18.1 µM (active)
- AC50 [11]: 31.2 µM (active)
- outcome [12]: inactive
- AC50 [13]: 19 µM (active)
- outcome [14]: inactive

Structure (SMILES): C[C@H]1[C@H](c2ccc(Cl)cc2)SC(=O)N1C(=O)NC1CCCCC1
- outcome [1]: inactive
- outcome [2]: inactive
- outcome [4]: inactive
- outcome [19]: inactive
- outcome [5]: inactive
- AC50 [6]: 13.1 µM (active)
- AC50 [7]: 16 µM (active)
- outcome [8]: inactive
- outcome [16]: inactive
- outcome [17]: inactive
- outcome [10]: inactive
- AC50 [11]: 20 µM (active)
- AC50 [12]: 8.84 µM (active)
- AC50 [13]: 21.8 µM (active)
- AC50 [14]: 20 µM (active)
